Records with an inconclusive call do not appear. The source made the active and inactive calls. Calls follow the shape of the dose curve; as a rule, active = well fitted cell-killing curve with a large enough effect; inconclusive = small, poorly fitted or top-dose-only effect; inactive = flat fitted curve, though single readings scatter.
Legend:
[1] = Cell Viability - LYMP2-013 (AID 970); also: series mostly up to about 92 µM; nearly all actives have a fitted effect of over 55% in size
In short: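 Human lymphoblastoid cells, 2500/well, were preincubated 5 hr at 37 C, then treated with compounds for 24 hr at 37 C in complete medium. Intracellular ATP was read by CellTiter-Glo luminescence; AC50 from Hill-equation fits of concentration-response data.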

[2] = Cell Viability - LYMP2-015 (AID 971); also: nearly all actives have a fitted effect of over 55% in size
In short: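 Human lymphoblastoid cells (2500/well) in complete medium were preincubated 5 hr at 37 C, then compound-treated 24 hr at 37 C. Intracellular ATP was read by CellTiter-Glo luminescence after 30 min at room temperature; AC50 came from Hill-equation concentration-response fits.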

[3] = Cell Viability - LYMP2-017 (AID 972); also: series mostly up to about 92 µM; nearly all actives have a fitted effect of over 55% in size
In short: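 Human lymphoblastoid cells (2500/well) were seeded in complete medium, held 5 hr at 37 C, then exposed to compounds for 24 hr at 37 C. Intracellular ATP was read by CellTiter-Glo luminescence after 30 min at room temperature, with AC50 values from Hill-equation fits.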

[4] = Cell Viability - LYMP2-019 (AID 973); also: nearly all actives have a fitted effect of over 55% in size
In short: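 Human lymphoblastoid cells were seeded at 2500 cells/well, preincubated 5 hr at 37 C, then exposed to compounds for 24 hr at 37 C in complete medium. Intracellular ATP was measured by CellTiter-Glo luminescence; AC50 from Hill fits.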

[5] = Cell Viability - LYMP2-021 (AID 974)
In short: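 Human lymphoblastoid cells (2500/well) were preincubated 5 hr at 37 C, then exposed to compounds for 24 hr at 37 C in complete medium. Intracellular ATP was read by CellTiter-Glo luminescence; AC50 came from Hill-equation fits of concentration-response data.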

[6] = Cell Viability - LYMP2-023 (AID 975)
In short: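 Human lymphoblastoid cells (2500/well) were preincubated 5 hr at 37 C, then exposed to compounds for 24 hr at 37 C in complete medium. Cellular ATP was read by CellTiter-Glo luminescence, and AC50 came from Hill-equation fits.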

[7] = Cell Viability - LYMP2-025 (AID 976); also: series mostly up to about 92 µM
In short: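 Human lymphoblastoid LYMP2-025 cells (2500/well) were pre-incubated 5 hr at 37 C, then treated with compounds for 24 hr at 37 C in complete medium. Viability was read as intracellular ATP by CellTiter-Glo luminescence; AC50 from Hill fits.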

[8] = Cell Viability - LYMP2-002 (AID 977);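 also: series mostly up to about 92 µM; compound exposure lasted 24 h at 37 °C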
In short: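 Cytotoxicity is scored as concentration-dependent loss of cellular ATP in a human lymphoblastoid line after 24 hr compound treatment at 37 C. AC50 is obtained by modelling concentration-response data with the Hill equation.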

[9] = Cell Viability - LYMP2-006 (AID 978); also: series mostly up to about 92 µM; nearly all actives have a fitted effect of over 60% in size
In short: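 qHTS, 1536-well; 2500 cells/well, 5 hr 37 C; cpd 24 hr 37 C; CellTiter-Glo 30 min RT; luminescence. Tetraoctylammonium bromide pos. ctrl. AC50 via Hill eqn.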

[10] = Cell Viability - LYMP2-007 (AID 979);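 also: cells exposed to compound for 24 h before reading; nearly all actives have a fitted effect of over 60% in size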
In short: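 Human lymphoblastoid cells (2500/well) were plated in complete medium, incubated 5 hr at 37 C, then exposed to compounds for 24 hr at 37 C. Intracellular ATP was read by CellTiter-Glo luminescence after 30 min at room temperature; AC50 from Hill fits.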

[11] = Cell Viability - LYMP2-008 (AID 980); also: nearly all actives have a fitted effect of over 60% in size
In short: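 Human lymphoblastoid cells (2500/well) were plated, held 5 hr at 37 C, then exposed to compounds for 24 hr at 37 C in complete medium. Intracellular ATP was read by CellTiter-Glo luminescence; AC50 from Hill-fitted concentration-response.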

[12] = Cell Viability - LYMP2-010 (AID 981); also: nearly all actives have a fitted effect of over 55% in size
In short: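 Human lymphoblastoid LYMP2-010 cells (2500/well) were preincubated 5 hr at 37 C, then exposed to compounds for 24 hr at 37 C in complete medium. Intracellular ATP was measured by CellTiter-Glo luminescence after 30 min at room temperature; AC50 from Hill-fitted concentration-response.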

[13] = Cell Viability - LYMP2-012 (AID 982)
Excerpt: NIH Chemical Genomics Center [NCGC]
NIH Molecular Libraries Screening Centers Network [MLSCN]
National Institutes of Environmental Health Sciences [NIEHS]
National Toxicology Program [NTP]
We have developed a 1536-well cell-based assay for quantitative high throughput screening (qHTS) against a number of cell lines to determine in vitro cytotoxicity of small molecules. This particular assay uses a human lymphoblastoid cell line (LYMP2-012) purchased from Coriell Institute for Medical Research.
NCGC Assay Protocol Summary:
The CellTiter-Glo luminescent cell viability assay (Promega) is a homogeneous method to measure the number of viable cells in culture. The end point readout of this assay is based on quantitation of intracellular ATP, an indicator of metabolic activity, using the luciferase reaction. […]
Using the CellTiter-Glo luminescent cell viability assay, the amount of cellular ATP was measured in the lymphoblastoid cell line with complete culture medium following compound treatment for 24 hours. […] Library compounds were measured for their ability to cause acute toxicity in the cell line, as reflected by a decrease in intracellular ATP levels, in a concentration-dependent manner. […] AC50 values were determined from concentration-response data modeled with the standard Hill equation. […]
8. Detection; Luminescence; Viewlux plate reader […]

[14] = Cell Viability - LYMP2-014 (AID 983); also: series mostly up to about 92 µM; nearly all actives have a fitted effect of over 50% in size
In short: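 Human lymphoblastoid cells (2500/well) were pre-incubated 5 hr at 37 C, then exposed to compounds in complete medium for 24 hr at 37 C. Intracellular ATP was read by CellTiter-Glo luminescence after 30 min at room temperature; AC50 from Hill fits.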

[15] = Cell Viability - LYMP2-016 (AID 984); also: nearly all actives have a fitted effect of over 55% in size
In short: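 qHTS, 1536-well: 2500 LYMP2-016 cells/well, 5 hr 37 C, compound added, 24 hr 37 C, CellTiter-Glo 30 min RT, luminescence. Tetraoctylammonium bromide positive control. AC50 via Hill fit.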

[16] = Cell Viability - LYMP2-018 (AID 985);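 also: compound exposure lasted 24 hr at 37 °C; nearly all actives have a fitted effect of over 50% in size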
In short: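 Human lymphoblastoid cells (2500/well) were pre-incubated 5 hr at 37 C, then exposed to compounds for 24 hr at 37 C in complete medium. Viability was read as intracellular ATP by CellTiter-Glo luminescence; AC50 values came from Hill-equation fits.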

[17] = Cell Viability - LYMP2-020 (AID 986)
In short: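 Human lymphoblastoid cells, 2500/well, were pre-incubated 5 hr at 37 C, then exposed to compounds for 24 hr at 37 C in complete medium. Intracellular ATP was read by CellTiter-Glo luminescence, and AC50 was derived by Hill fitting of concentration-response data.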

[18] = Cell Viability - LYMP2-022 (AID 987); also: nearly all actives have a fitted effect of over 55% in size
In short: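 Human lymphoblastoid cells, 2500/well, preincubated 5 hr at 37 C, then exposed to compounds over a concentration range for 24 hr at 37 C in complete medium. Viability read as intracellular ATP by CellTiter-Glo luminescence after 30 min at room temperature; AC50 from Hill fits.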

[19] = Cell Viability - LYMP2-024 (AID 988); also: nearly all actives have a fitted effect of over 60% in size
In short: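 Human lymphoblastoid cells (2500/well) in complete medium were preincubated 5 hr at 37 C, then exposed to compounds for 24 hr at 37 C. Intracellular ATP was read by CellTiter-Glo luminescence; AC50 from Hill-equation fits of concentration-response data.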

[20] = Cell Viability - LYMP2-026 (AID 989); also: nearly all actives have a fitted effect of over 50% in size
In short: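 Human lymphoblastoid cells (2500/well) in complete medium were preincubated 5 hr at 37 C, then exposed to compounds for 24 hr at 37 C. Cellular ATP was read by CellTiter-Glo luminescence; AC50 from Hill-equation fits of concentration-response data.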

Measured: outcome

COc1ccc(CCC(=O)c2c(O)cc(O[C@@H]3O[C@H](CO)[C@@H](O)[C@H](O)[C@H]3O[C@@H]3O[C@@H](C)[C@H](O)[C@@H](O)[C@H]3O)cc2O)cc1O
inactive: all assays above

C=C1C[C@]23C[C@@]1(O)CC[C@H]2[C@@]12C=C[C@H](O)[C@@](C)(C(=O)O1)[C@H]2[C@@H]3C(=O)O
not listed: [7]
inactive: all other assays above

From PubChem BioAssay (NCATS)
